Results: the supplement of paper PMC6555819

Columns and labels:
Assay in all cases: PBM binding z-score (relative to random genomic background probes); higher = stronger binding; sequences stand for … in GC…GCGATTGACAGCGTAGAATGAAGG
[1] = system: FXR:RXRa (NR concentration 270 nM, RXRa partner concentration 90 nM)
Outline: (§1)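 Binding z-scores were set against random background probes. The data came from custom Agilent 4×180K protein-binding microarrays carrying double-stranded probes with 34-nt variable regions, incubated 1 h with ligand-free nuclear receptor dimers. Partner-specific antibodies detected binding, and scanned fluorescence was regression-normalized.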

[2] = system: LXRa:RXRa (NR concentration 270 nM, RXRa partner concentration 90 nM)
Outline: as §1

[3] = system: LXRa homodimer (NR concentration 270 nM)
Outline: as §1

[4] = system: LXRb:RXRa (NR concentration 270 nM, RXRa partner concentration 90 nM)
Outline: as §1

[5] = system: LXRb homodimer (NR concentration 270 nM)
Outline: as §1

[6] = system: PPARa:RXRa (NR concentration 270 nM, RXRa partner concentration 90 nM)
Outline: as §1

[7] = system: PPARg:RXRa (NR concentration 180 nM, RXRa partner concentration 90 nM)
Outline: as §1

[8] = system: PPARg:RXRa 270nM:90nM, anti-RXR (NR concentration 270 nM, RXRa partner concentration 90 nM)
Outline: as §1

[9] = system: PPARg:RXRa 30nM:10nM, anti-RXR (NR concentration 30 nM, RXRa partner concentration 10 nM)
Outline: as §1

[10] = system: PPARg:RXRa 90nM:30nM, anti-RXR (NR concentration 90 nM, RXRa partner concentration 30 nM)
Outline: as §1

[11] = system: PPARg:RXRa DBDmut IVT, anti-RXR (DBD mutation: RXRa K156A/R161A, NR concentration 270 nM, RXRa partner concentration 90 nM)
Outline: as §1

[12] = system: PPARg:RXRa IVT, anti-PPARg (NR concentration 270 nM, RXRa partner concentration 90 nM)
Outline: as §1

[13] = system: PPARg DBDmut:RXRa IVT, anti-PPARg (DBD mutation: PPARg1 K132A/R137A, NR concentration 270 nM, RXRa partner concentration 90 nM)
Outline: as §1

[14] = system: PPARg DBDmut IVT, anti-PPARg (DBD mutation: PPARg1 K132A/R137A, NR concentration 270 nM)
Outline: as §1

[15] = system: PPARg homodimer (NR concentration 180 nM)
Outline: as §1

[16] = system: PXR:RXRa (NR concentration 270 nM, RXRa partner concentration 90 nM)
Outline: as §1

[17] = system: PXR homodimer (NR concentration 270 nM)
Outline: as §1

[18] = system: RARa:RXR (NR concentration 270 nM, RXRa partner concentration 90 nM)
Outline: as §1

[19] = system: RARa homodimer (NR concentration 270 nM)
Outline: as §1

[20] = system: RARb:RXRa (NR concentration 270 nM, RXRa partner concentration 90 nM)
Outline: as §1

Sequence: TCTTGTAGATCAAAGGTTAAGGAAGCCGAAGCCT
- PBM binding z-score [1]: 1.76
- PBM binding z-score [2]: 1.94
- PBM binding z-score [3]: 0.12
- PBM binding z-score [4]: 1.9
- PBM binding z-score [5]: -0.272
- PBM binding z-score [6]: 4.8
- PBM binding z-score [7]: 7.91
- PBM binding z-score [8]: 7.99
- PBM binding z-score [9]: 7.63
- PBM binding z-score [10]: 8.41
- PBM binding z-score [11]: 2.14
- PBM binding z-score [12]: 3.75
- PBM binding z-score [13]: 1.3
- PBM binding z-score [14]: 0.543
- PBM binding z-score [15]: 1.02
- PBM binding z-score [16]: 2.01
- PBM binding z-score [17]: -0.532
- PBM binding z-score [18]: 2.9
- PBM binding z-score [19]: 0.593
- PBM binding z-score [20]: 2.11

Sequence: CGAACTAGGTCAAGTACAGTGAATCTCCGCACGC
- PBM binding z-score [1]: 4.5
- PBM binding z-score [2]: 2.83
- PBM binding z-score [3]: 0.474
- PBM binding z-score [4]: 2.32
- PBM binding z-score [5]: 0.607
- PBM binding z-score [6]: 4.85
- PBM binding z-score [7]: 7.57
- PBM binding z-score [8]: 6.29
- PBM binding z-score [9]: 4.41
- PBM binding z-score [10]: 5.92
- PBM binding z-score [11]: 8.4
- PBM binding z-score [12]: 8.26
- PBM binding z-score [13]: 1.96
- PBM binding z-score [14]: 1.97
- PBM binding z-score [15]: 2.76
- PBM binding z-score [16]: 1.8
- PBM binding z-score [17]: 0.0981
- PBM binding z-score [18]: 2.37
- PBM binding z-score [19]: 0.517
- PBM binding z-score [20]: 4.19

Sequence: ACAGACAGGTGAGTGAAGGTAACTCAGCTGGACG
- PBM binding z-score [1]: 0.377
- PBM binding z-score [2]: 0.0321
- PBM binding z-score [3]: -0.247
- PBM binding z-score [4]: -0.255
- PBM binding z-score [5]: -0.625
- PBM binding z-score [6]: 0.294
- PBM binding z-score [7]: 0.762
- PBM binding z-score [8]: 0.0476
- PBM binding z-score [9]: -0.138
- PBM binding z-score [10]: -0.304
- PBM binding z-score [11]: 0.432
- PBM binding z-score [12]: 0.804
- PBM binding z-score [13]: 0.0951
- PBM binding z-score [14]: 0.079
- PBM binding z-score [15]: -0.0829
- PBM binding z-score [16]: -0.379
- PBM binding z-score [17]: -0.472
- PBM binding z-score [18]: 0.0819
- PBM binding z-score [19]: -0.173
- PBM binding z-score [20]: 0.67

Sequence: TGTCAAAGTTCAAAGCTAACGTAAGTATCCACAC
- PBM binding z-score [1]: 6.52
- PBM binding z-score [2]: 6.15
- PBM binding z-score [3]: 3.83
- PBM binding z-score [4]: 4.14
- PBM binding z-score [5]: 1.86
- PBM binding z-score [6]: 5.22
- PBM binding z-score [7]: 7.92
- PBM binding z-score [8]: 7.25
- PBM binding z-score [9]: 4.27
- PBM binding z-score [10]: 7.06
- PBM binding z-score [11]: 0.771
- PBM binding z-score [12]: 3.82
- PBM binding z-score [13]: 1.34
- PBM binding z-score [14]: 1.18
- PBM binding z-score [15]: 2.01
- PBM binding z-score [16]: 4.29
- PBM binding z-score [17]: 3.01
- PBM binding z-score [18]: 3.5
- PBM binding z-score [19]: 1.14
- PBM binding z-score [20]: 5.04

Sequence: ACTTACGGGTCAACCAGGTTATAGCACGCGTATA
- PBM binding z-score [1]: 7.15
- PBM binding z-score [2]: 5.03
- PBM binding z-score [3]: 0.836
- PBM binding z-score [4]: 4.26
- PBM binding z-score [5]: 0.9
- PBM binding z-score [6]: 5.69
- PBM binding z-score [7]: 6
- PBM binding z-score [8]: 5.69
- PBM binding z-score [9]: 3.07
- PBM binding z-score [10]: 4.26
- PBM binding z-score [11]: 3.23
- PBM binding z-score [12]: 4.21
- PBM binding z-score [13]: 2.29
- PBM binding z-score [14]: 2.39
- PBM binding z-score [15]: 4.29
- PBM binding z-score [16]: 4.77
- PBM binding z-score [17]: 1.62
- PBM binding z-score [18]: 5.34
- PBM binding z-score [19]: 1.57
- PBM binding z-score [20]: 4.17

Sequence: GCATATAGGTAATACGAGGTGAAAGTCCGATTGT
- PBM binding z-score [1]: 2.16
- PBM binding z-score [2]: 2.66
- PBM binding z-score [3]: 0.407
- PBM binding z-score [4]: 0.883
- PBM binding z-score [5]: -0.463
- PBM binding z-score [6]: 1.76
- PBM binding z-score [7]: 1.44
- PBM binding z-score [8]: 1.38
- PBM binding z-score [9]: 0.459
- PBM binding z-score [10]: 0.853
- PBM binding z-score [11]: 4.42
- PBM binding z-score [12]: 3.44
- PBM binding z-score [13]: 0.607
- PBM binding z-score [14]: 1.33
- PBM binding z-score [15]: 0.669
- PBM binding z-score [16]: 0.96
- PBM binding z-score [17]: 0.299
- PBM binding z-score [18]: 1.27
- PBM binding z-score [19]: 0.304
- PBM binding z-score [20]: 0.336

Sequence: GCAGACAGGTGAAACGCAGGTCACTCAGGGTGGC
- PBM binding z-score [1]: 1.55
- PBM binding z-score [2]: 2.05
- PBM binding z-score [3]: 0.579
- PBM binding z-score [4]: 1.27
- PBM binding z-score [5]: -0.88
- PBM binding z-score [6]: 2.57
- PBM binding z-score [7]: 0.931
- PBM binding z-score [8]: 1.01
- PBM binding z-score [9]: -0.357
- PBM binding z-score [10]: 0.0435
- PBM binding z-score [11]: 0.839
- PBM binding z-score [12]: 1.6
- PBM binding z-score [13]: -0.584
- PBM binding z-score [14]: -0.0986
- PBM binding z-score [15]: 1.32
- PBM binding z-score [16]: 2.65
- PBM binding z-score [17]: -0.357
- PBM binding z-score [18]: 3.45
- PBM binding z-score [19]: -0.516
- PBM binding z-score [20]: 2.44
